Experimental data reported in PubChem BioAssay (Tox21).
Several values for one entry are separate records, joined by “and”; a condition that tells them apart may be missing. Identical values can stand only once. Results filed as inconclusive are left out. A call without a number means that no potency is given here. Activity calls are given as the source filed them. Unless noted, calls follow the shape of the full dose curve.

Tests used:
[1] = qHTS assay to identify small molecule agonists of the vitamin D receptor (VDR) signaling pathway - cell viability counter screen (AID 743224; active = well fitted curve in the direction sought with a large enough effect in the repeat runs; an effect the other way counts as inactive or inconclusive; also: nearly all actives have a fitted effect of over 50% in size; also: potency is read from the fitted curve at half-maximal effect)
Summary of the method: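 Plated VDR-bla cells (4 h, 37C) received compound, incubated 16 h, then LiveBLAzer substrate 2 h RT; CellTiter-Glo added afterwards, luminescence read at 30 min.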

[2] = qHTS assay to identify small molecule antagonists of the vitamin D receptor (VDR) signaling pathway - cell viability counter screen (AID 743225; active = well fitted curve in the direction sought with a large enough effect in the repeat runs; an effect the other way counts as inactive or inconclusive; also: nearly all actives have a fitted effect of over 50% in size; also: potency is read from the fitted curve at half-maximal effect)
Summary of the method: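 Parallel cytotoxicity test: VDR-UAS-bla HEK 293T, 3 nM (final) 1-alpha,25-dihydroxyvitamin D3 with test compound, 16 h, 37C. Endpoint is CellTiter-Glo luminescence in the same wells.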

[3] = qHTS assay to identify small molecule agonists of the NFkB signaling pathway - cell viability counter screen (AID 1159515); also: nearly all actives have a fitted effect of over 55% in size; also: potency is read from the fitted curve at half-maximal effect
Summary of the method: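 Using the same wells as the NFkB reporter read, ME-180 NFkB-bla cells given compounds for 5 hr were assessed for viability via CellTiter-Glo, with luminescence taken after a 30 min room-temperature incubation.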

[4] = qHTS assay to identify small molecule agonists of the endoplasmic reticulum stress response signaling pathway (AID 1159516; active = well fitted activation curve with a large enough effect in the signal ratio in the repeat runs, not every such curve was filed as active; the % refers to the signal ratio)
Summary of the method: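 An ESRE-bla HeLa cell assay: compounds were pin-transferred from DMSO onto overnight-plated cells and left 5 hr at 37 C. Substrate was then loaded for 2 hr at room temperature before reading fluorescence at 460 nm and 530 nm.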

[5] = qHTS assay to identify small molecule antagonists of the retinoid-related orphan receptor gamma (ROR-gamma) signaling pathway - cell viability counter screen (AID 1159520; active = well fitted curve in the direction sought with a large enough effect in the repeat runs; an effect the other way counts as inactive or inconclusive; also: nearly all actives have a fitted effect of over 50% in size; also: potency is read from the fitted curve at half-maximal effect)
Summary of the method: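 Tet-on ROR gamma CHO cells were given compounds for 2 hr, then doxycycline hyclate at 1 uM final, and incubated 16 hr at 37 C. Viability was measured as ATP content by CellTiter-Glo luminescence.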

[6] = qHTS assay to identify small molecule agonists of the AP-1 signaling pathway - cell viability counter screen (AID 1159525); also: nearly all actives have a fitted effect of over 55% in size; also: potency is read from the fitted curve at half-maximal effect
Summary of the method: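 AP-1-bla ME-180 cells in Opti-MEM with 0.5% dialyzed FBS, compound exposure 5 h at 37 C in 15-point titration. Viability read in the same wells as ATP content by CellTiter-Glo luminescence, normalised to tetra-n-octylammonium bromide and DMSO controls.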

[7] = target: Retinoic acid receptor RXR-alpha (Homo sapiens) (UniProt P19793); assay: qHTS assay to identify small molecule agonists of the RXR signaling pathway (AID 1159527); also: nearly all actives have a fitted effect of over 35% in size; also: potency is read from the fitted curve at half-maximal effect
Summary of the method: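 16 hr incubation of compound-treated RXR-alpha-UAS-bla HEK 293T cells (2% charcoal-stripped FBS, 37 C) preceded a 2 hr room-temperature LiveBLAzer FRET substrate step and blue/green fluorescence measurement.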

[8] = target: Nuclear receptor ROR-gamma (Homo sapiens) (UniProt P51449); assay: qHTS assay to identify small molecule antagonists of the retinoid-related orphan receptor gamma (ROR-gamma) signaling pathway (AID 1159521; active = well fitted curve in the direction sought with a large enough effect in the repeat runs; an effect the other way counts as inactive or inconclusive; also: nearly all actives have a fitted effect of over 50% in size; also: potency is read from the fitted curve at half-maximal effect)
Summary of the method: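 Decreased RORE-driven luciferase luminescence indicates antagonism. Tet-on RORγ CHO cells received compound, then 1 uM final doxycycline 2 h later; signal read after 16 h incubation.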

[9] = qHTS assay to identify small molecule agonists of the AP-1 signaling pathway (AID 1159526)
[10] = qHTS assay to identify small molecule agonists of the endoplasmic reticulum stress response signaling pathway - cell viability counter screen (AID 1159517); also: nearly all actives have a fitted effect of over 50% in size; also: potency is read from the fitted curve at half-maximal effect
Summary of the method: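 ESRE-bla HeLa cells, 1,500 per well, seeded overnight then treated with compounds for 5 hr at 37 C. After the beta-lactamase read, viability in the same wells is measured by CellTiter-Glo luminescence after 30 min at room temperature.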

Chain of Retinoic acid receptor RXR-alpha (Homo sapiens) (P19793 whole entry, looked up): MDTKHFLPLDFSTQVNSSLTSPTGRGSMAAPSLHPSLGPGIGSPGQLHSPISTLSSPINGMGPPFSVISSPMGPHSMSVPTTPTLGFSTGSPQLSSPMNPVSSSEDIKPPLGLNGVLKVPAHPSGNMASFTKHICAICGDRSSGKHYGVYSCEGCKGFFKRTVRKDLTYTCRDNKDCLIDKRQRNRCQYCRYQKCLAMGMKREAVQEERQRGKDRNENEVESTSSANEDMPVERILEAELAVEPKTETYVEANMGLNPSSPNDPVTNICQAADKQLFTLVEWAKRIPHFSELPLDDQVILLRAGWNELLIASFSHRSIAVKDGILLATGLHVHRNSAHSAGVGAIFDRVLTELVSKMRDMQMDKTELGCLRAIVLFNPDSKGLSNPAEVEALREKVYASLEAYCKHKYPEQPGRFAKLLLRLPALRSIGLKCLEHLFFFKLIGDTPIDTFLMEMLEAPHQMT

Row | Compound | Potency [1] | Potency [2] | Potency [3] | Potency [4] | Potency [5] | Potency [6] | Potency [7] | Potency [8] | Potency [9] | Potency [10]
1 | CC(=O)[O-].CC(=O)[O-].CC(=O)[O-].[Cr+3] | inactive | inactive | inactive | inactive | inactive | inactive | inactive |  |  | 
2 | CCN(CC)Cc1nccn1-c1ccc([N+](=O)[O-])cc1C(=O)c1ccccc1Cl | inactive | inactive | inactive | inactive | inactive | inactive |  | inactive | inactive | 
3 | O=[N+]([O-])c1cccc2cccc([N+](=O)[O-])c12 | inactive | inactive | inactive | inactive | inactive |  | inactive | inactive | inactive | 
4 | Cc1ccn2nc(S(=O)(=O)Nc3c(F)cccc3F)nc2n1 |  | inactive | inactive | inactive | inactive | inactive | inactive |  | inactive | 
5 | CSSC |  | inactive | inactive | inactive | inactive | inactive |  | inactive |  | 
6 | CN1[C@@H]2CC[C@H]1CC(O)C2 (some centres undefined) | inactive | inactive | inactive | inactive | inactive |  |  |  | inactive | 
7 | N#CCCl | inactive | inactive | inactive | inactive | inactive | inactive |  | inactive | inactive | 
8 | CO/N=C(\C(=O)OC)c1ccccc1CO/N=C(\C)c1cccc(C(F)(F)F)c1 |  |  | inactive | inactive |  | inactive |  | 0.77 µM (active) | inactive | 
9 | Nc1c(Cl)c(Cl)c(Cl)c(Cl)c1Cl |  | inactive | inactive | inactive | inactive |  |  | inactive |  | 
10 | Cc1ccc(C)c2ccccc12 | inactive | inactive | inactive | inactive | inactive | inactive |  | inactive | inactive | 
11 | COC(=O)N(OC)c1ccccc1COc1ccn(-c2ccc(Cl)cc2)n1 |  |  | inactive | inactive |  |  |  | 0.273 µM (active) |  | 
12 | CCCCC(CC)COC(=O)OOC(C)(C)C (centres undefined) | inactive | inactive | inactive | inactive | inactive |  | inactive | inactive | inactive | 
13 | CCCCCON=O | inactive | inactive | inactive | inactive | inactive |  | inactive | inactive | inactive | 
14 | CC(C)Br | inactive |  | inactive | inactive | inactive | inactive |  | inactive |  | 
15 | CC(=O)[O-].CC(=O)[O-].O.O.[Zn+2] | inactive |  | inactive | inactive | inactive | inactive | inactive |  | inactive | 
16 | O=S(=O)(NS(=O)(=O)C(F)(F)F)C(F)(F)F | inactive |  | inactive | inactive | inactive |  |  |  |  | 
17 | CC1CCCC1 |  | inactive | inactive | inactive | inactive | inactive |  | inactive |  | 
18 | CN(C)CCc1c[nH]c2ccccc12 | inactive |  | inactive | inactive | inactive | inactive |  | inactive |  | 
19 | COc1c2c(cc3c1OCO3)CCN(C)C2 | inactive | inactive | inactive | inactive | inactive | inactive | inactive | inactive |  | 
20 | Cc1cnc2c(C(=O)O)c(Cl)ccc2c1 |  |  | inactive | inactive | inactive | inactive | inactive |  | inactive | 

Row | Compound | Potency [1] | Potency [2] | Potency [3] | Potency [4] | Potency [5] | Potency [6] | Potency [7] | Potency [8] | Potency [9] | Potency [10]
21 | CN=C=O | inactive | inactive | inactive | inactive | inactive | inactive |  | inactive | inactive | 
22 | Clc1ccc(C(Cl)(Cl)Cl)cc1Cl |  | inactive | inactive | inactive | 53.3 µM (active) | inactive | inactive | inactive | inactive | 
23 | CC(Cc1ccc2c(c1)OCO2)NO (centres undefined) | inactive | inactive | inactive | inactive | inactive | inactive | inactive |  | inactive | 
24 | CC1CN1 (centres undefined) | inactive | inactive | inactive | inactive | inactive | inactive | inactive |  | inactive | 
25 | Cc1cc(C2CC2)nc(Nc2ccccc2)n1 |  |  | inactive | inactive |  |  |  | inactive |  | 
26 | O=c1c2ccccc2c(=O)c2c1cc(Cl)c1[nH]c3c([nH]c12)c(Cl)cc1c(=O)c2ccccc2c(=O)c13 | inactive |  | inactive | inactive | inactive | inactive | inactive | inactive |  | 
27 | O=[N+]([O-])c1ccc(CCl)cc1 | inactive | inactive | inactive | inactive | inactive |  |  | inactive | inactive | 
28 | Cc1cc2c3c(c1)C(c1ccccc1)=N[C@@H](NC(=O)c1ccncc1)C(=O)N3CC2 | inactive | inactive | inactive | inactive | inactive |  |  |  | inactive | 
29 | CCC(C)Br (centres undefined) | inactive |  | inactive | inactive | inactive |  | inactive | inactive | inactive | 
30 | CCCCC/C=C\C/C=C\C/C=C\C/C=C\CCCC(=O)NCC(=O)O | inactive |  | inactive | inactive | inactive |  | inactive | inactive |  | 
31 | CCCCC(CC)COC(=O)c1ccccc1C(=O)OCC(CC)CCCC (centres undefined) | inactive |  | inactive | inactive | inactive | inactive |  |  | inactive | 
32 | O=C(Nc1ccc(F)cc1F)c1cccnc1Oc1cccc(C(F)(F)F)c1 | inactive | inactive | inactive | inactive | inactive | inactive | inactive | inactive |  | 
33 | CCCCON=O | inactive |  | inactive | inactive | inactive | inactive | inactive |  | inactive | 
34 | C[C@H]1[C@H](c2ccc(Cl)cc2)SC(=O)N1C(=O)NC1CCCCC1 |  |  | inactive | inactive |  | inactive |  | 48.6 µM (active) | inactive | 
35 | C[C@]12Cc3cn[nH]c3C[C@@H]1CC[C@@H]1[C@@H]2CC[C@@]2(C)[C@H]1CC[C@]2(C)O | 29.8 µM (active) | inactive | 23.9 µM (active) | inactive | inactive | 23.9 µM (active) |  | 13.3 µM (active) |  | 
36 | Cc1c([N+](=O)[O-])c(C)c([N+](=O)[O-])c(C(C)(C)C)c1[N+](=O)[O-] | inactive |  | inactive | inactive | inactive | inactive | 12.3 µM (active) |  | inactive | 
37 | CN/C(=N\[N+](=O)[O-])NCc1cnc(Cl)s1 | inactive |  | inactive | inactive |  | inactive | inactive | inactive | inactive | 
38 | CCCCCCCc1ccc(O)cc1 |  | inactive | inactive | inactive |  | 54.9 µM (active) |  | inactive |  | 
39 | CCOP(=O)(OCC)Oc1cc(C)nc(C(C)C)n1 | inactive | inactive | inactive |  | inactive | inactive | inactive | inactive | inactive | inactive
40 | [F][Sn]([c]1ccccc1)([c]1ccccc1)[c]1ccccc1 | 0.49 µM (active) | 0.692 µM (active) | 7.76 µM (active) |  | 0.864 µM (active) | 7.76 µM (active) |  | 0.273 µM (active) |  | 5.49 µM (active)

Row | Compound | Potency [1] | Potency [2] | Potency [3] | Potency [4] | Potency [5] | Potency [6] | Potency [7] | Potency [8] | Potency [9] | Potency [10]
41 | N#Cc1c2ccccc2cc2ccccc12 | inactive |  | inactive |  | inactive | inactive |  | inactive |  | inactive
42 | CCOP(=O)(OCC)Oc1nc(Cl)c(Cl)cc1Cl |  |  | inactive |  | inactive | inactive |  | 48.3 µM (active) |  | inactive
43 | CCOC(=O)Cc1ccccc1 |  |  | inactive | inactive |  | inactive | inactive | inactive | inactive | 
44 | c1ccc(N=NNc2ccccc2)cc1 |  |  | inactive |  | inactive | inactive | inactive | inactive |  | inactive
45 | COP(=O)(OC)Oc1ccc([N+](=O)[O-])cc1 |  | inactive | inactive |  | inactive | inactive |  | inactive | inactive | inactive
46 | BrCC(Br)(Br)Br | inactive | inactive | inactive |  | 50.3 µM (active) | inactive | inactive | inactive | inactive | inactive
47 | C#CC1(O)CCCCC1 | inactive |  | inactive |  | inactive | inactive | inactive | inactive | inactive | inactive
48 | Nc1ccc(Cl)cc1C(=O)c1ccccc1F | inactive | inactive | inactive | inactive |  | inactive |  | inactive |  | 
49 | CCC1(CC)C(=O)N=C(O)NC1=O | inactive | inactive | inactive | inactive |  |  | inactive | inactive |  | 
50 | CSC1=N[C@@](C)(c2ccccc2)C(=O)N1Nc1ccccc1 |  |  | inactive | inactive |  | inactive | inactive | 10.9 µM (active) | inactive | 
51 | CC(=O)[O-].CC(=O)[O-].[Co+2] | inactive | inactive | inactive | inactive |  | inactive |  |  | inactive | 
52 | Cc1nn(-c2cc(NS(C)(=O)=O)c(Cl)cc2Cl)c(=O)n1C(F)F | inactive | inactive | inactive |  | inactive | inactive | inactive | inactive | inactive | inactive
53 | BrCCCBr |  | inactive | inactive |  | inactive | inactive | inactive | inactive | inactive | inactive
54 | CN1CCc2cc3c(cc2C1O)OCO3 (centres undefined) | inactive | inactive | inactive |  | inactive | inactive |  | inactive | inactive | inactive
55 | O.O.O.O=C([O-])[C@H]([O-])[C@@H]([O-])C(=O)[O-].O=C([O-])[C@H]([O-])[C@@H]([O-])C(=O)[O-].[K+].[K+].[Sb+3].[Sb+3] | inactive | inactive | inactive | inactive |  |  |  | 1.94 µM (active) |  | 
56 | CCCCCCC[CH2][Sn]([Cl])([Cl])[CH2]CCCCCCC |  | inactive | inactive | inactive |  | inactive |  |  |  | 
57 | O=C(NC(=O)c1ccccc1Cl)Nc1ccc(OC(F)(F)F)cc1 |  |  | inactive |  | inactive | inactive | inactive | inactive | inactive | inactive
58 | CCN(CC)C(=S)S | 4.87 µM (active) and 6.92 µM (active) |  | 13.8 µM (active) |  | inactive | 38.7 µM (active) |  | 27.5 µM (active) and 9.63 µM (active) and 12.2 µM (active) |  | inactive
